# Test results as given in PubChem BioAssay (NCATS).
# Values joined by “and” are separate entries in the source; they are usually repeats but may differ in a detail not shown here. Identical values can stand only once. Results filed as inconclusive are left out. Unmarked numbers belong to inactive results. Calls follow the shape of the dose curve; as a rule, active = well fitted activation curve with a large enough effect; inconclusive = small, poorly fitted or top-dose-only effect; inactive = no such curve, though single readings can be large or run the other way.
# Molecular target: Cellular tumor antigen p53 (Homo sapiens) (UniProt P04637)
# Sequence (P04637 whole entry, looked up): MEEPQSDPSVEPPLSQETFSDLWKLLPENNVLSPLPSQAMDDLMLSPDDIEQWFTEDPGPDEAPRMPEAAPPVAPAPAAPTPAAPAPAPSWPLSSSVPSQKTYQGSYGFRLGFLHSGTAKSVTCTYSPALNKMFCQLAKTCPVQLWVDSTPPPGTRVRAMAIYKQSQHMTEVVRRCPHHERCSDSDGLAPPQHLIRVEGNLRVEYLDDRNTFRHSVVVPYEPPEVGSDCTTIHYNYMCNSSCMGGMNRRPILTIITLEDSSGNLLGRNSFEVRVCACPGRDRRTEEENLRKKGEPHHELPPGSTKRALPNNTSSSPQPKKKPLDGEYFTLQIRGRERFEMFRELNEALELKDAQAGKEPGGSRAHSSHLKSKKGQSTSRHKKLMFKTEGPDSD
# Test: Primary qHTS for small molecule compounds that upregulate eGFP-tagged delta133p53alpha (in N-terminal) cells. (AID 2060322);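 also: cells pre-induced with doxycycline then dosed without doxycycline; series mostly up to about 56 µM; 0% = DMSO vehicle and 100% = reference activator; nearly all actives have a fitted effect of over 75% in size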
# Settings: NCI-H358 eGFP-delta133p53alpha fluorescence, 24 h; activation: hits give high values
# Method in brief: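 NCI-H358 cells pre-induced 24 h with 10 ng/ml doxycycline for eGFP-delta133p53alpha, plated dox-free and exposed 24 h at 37C to titrated compounds. Fixed, Hoechst-stained; gated GFP peak intensity by laser scanning cytometry, normalized to DMSO (0%) and 57.5 uM 5-azacytidine (100%).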
row,SMILES,activation
1,CC(=O)O[C@@H](C[C@@H]1C=C(C)C(=O)O1)[C@H](C)[C@H]1CCC2[C@@]3(C)CC[C@H](O[C@@H]4O[C@H](CO)[C@@H](O)[C@H](O)[C@H]4O[C@@H]4O[C@@H](C)[C@H](O)[C@@H](O)[C@H]4O)C(C)(C)C3CC[C@@]2(C)[C@@]12COC(=O)C2 (stereo partly specified),1.79%
2,COC(=O)C1=CO[C@@H](O[C@@H]2O[C@H](CO)[C@@H](O)[C@H](O)[C@H]2O)[C@@H]2C(COC(C)=O)=C[C@H](O)[C@H]12,-14.5%
3,C[C@@H]1O[C@@H](O[C@H]2[C@@H]3C=CO[C@@H](O[C@@H]4O[C@H](CO)[C@@H](O)[C@H](O)[C@H]4O)[C@@H]3[C@@]3(CO)O[C@@H]23)[C@H](O)[C@H](O)[C@H]1OC(=O)/C=C/c1ccc(O)cc1,-25.2%
4,C[C@@H]1O[C@@H](O[C@@H]2[C@@H](O)[C@H](O[C@@H]3[C@@H](O)[C@@H](O)[C@H](O[C@H]4[C@H](OC(=O)[C@]56CCC(C)(C)C[C@H]5C5=CCC7[C@@]8(C)C[C@H](O)[C@H](O[C@@H]9O[C@@H](C)[C@H](O)[C@@H](O)[C@H]9O)[C@@](C)(CO)C8CC[C@@]7(C)[C@]5(C)C[C@H]6O)O[C@H](C)[C@H](O)[C@@H]4O)O[C@H]3C)OC[C@H]2O)[C@H](O)[C@H](O)[C@H]1O (stereo partly specified),19.6%
5,C[C@@H]1O[C@@H](O[C@H]2[C@H](OC(=O)[C@]34CCC(C)(C)C[C@H]3C3=CCC5[C@@]6(C)C[C@@H](O)[C@@H](O)[C@@](C)(CO)C6[C@H](O)C[C@@]5(C)[C@]3(C)CC4)OC[C@H](O)[C@@H]2O)[C@H](O)[C@H](O)[C@H]1O[C@@H]1OC[C@@H](O)[C@H](O[C@H]2O[C@H](C)[C@@H](O)[C@H](O)[C@@H]2O)[C@H]1O (stereo partly specified),-2.68%
6,CC(C)C1NC(=O)C(CC2(O)c3ccccc3N3C(=O)C(Cc4ccccc4)NC32)NC1=O (stereo unspecified),-9.82%
7,Cc1cccc(N2CCN(C(=O)c3cc(S(=O)(=O)N(C)C)ccc3N3CCCC3)CC2)c1C,-4.33%
8,CC1OC(O[C@@H]2[C@@H](O)[C@H](OC(=O)[C@]34CCC(C)(C)C[C@H]3C3=CCC5[C@@]6(C)CC[C@H](O[C@@H]7O[C@H](C(=O)O)[C@@H](O)[C@H](O[C@@H]8OC[C@@H](O)[C@H](O)[C@H]8O)[C@H]7O[C@@H]7O[C@H](CO)[C@H](O)[C@H](O)[C@H]7O)[C@@](C)(C=O)C6CC[C@@]5(C)[C@]3(C)C[C@H]4O)O[C@H](C)[C@@H]2OC2OC(C)C(OC3OCC(O)C(O)C3O)C(O)C2O)C(O)C(O)C1O (stereo partly specified),-3.57%
9,CC[C@@H](C)[C@@H]1OC2(C=C[C@H]1C)C[C@@H]1C[C@H](C/C=C(\C)[C@H](O[C@H]3C[C@H](OC)[C@H](O[C@H]4C[C@H](OC)[C@H](NC(C)=O)[C@H](C)O4)[C@H](C)O3)[C@H](C)/C=C/C=C3\CO[C@H]4[C@H](O)C(C)=C[C@@H](C(=O)O1)[C@@]34O)O2 (stereo partly specified),24.3%
10,CC(=O)NC(Cc1ccccc1)C(=O)O (stereo unspecified),1.67% and 0%
11,C[C@@H]1CC[C@]2(C(=O)O[C@@H]3O[C@H](CO[C@@H]4O[C@H](CO)[C@@H](O)[C@H](O)[C@H]4O)[C@@H](O)[C@H](O)[C@H]3O)CC[C@]3(C)C(=CCC4[C@@]5(C)CC[C@H](O)[C@](C)(C(=O)O)C5CC[C@]43C)[C@@H]2[C@]1(C)O (stereo partly specified),-6.11%
12,O=S(=O)(c1ccccc1)c1cnc2c(N3CCNCC3)cccc2c1,27%
13,CC1(C)CC[C@]2(C(=O)O)CC[C@]3(C)C(=CCC4[C@@]5(C)C[C@@H](O)[C@H](O)[C@](C)(CO)C5CC[C@]43C)[C@@H]2[C@@H]1O (stereo partly specified),12.5%
14,C/C=C(\C)C(=O)OC[C@H]1O[C@H](O[C@H]2O[C@H](CO)[C@@H](OC(=O)/C(C)=C/C)[C@H](O)[C@H]2O[C@@H]2O[C@H](CO)[C@@H](O)[C@H](O)[C@H]2O)[C@H](O[C@@H]2O[C@H](CO)[C@@H](O)[C@H](O)[C@H]2O)[C@@H](O)[C@@H]1O,-4.46%
15,COc1ccc(C2(O)c3ccccc3NC(=O)C2O)cc1 (stereo unspecified),-3.82%
16,C/C1=C\[C@H]2OC(=O)[C@@H](C)[C@@H]2CC/C(C(=O)O)=C/CC1,-5.34%
